PubChem BioAssay AID1984 (Sanford-Burnham Center for Chemical Genomics, 2009)
About 35 (0.01%) of roughly 290,000 compounds were called active.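 Rule for the calls: active = EGFP signal decrease of at least 30% at 10 µM or well 3 SD below plate mean, unless failing retest; inactive = the rest, including hits failing retest or dose response.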 What follows is part of a selection rich in actives, with near analogues and random picks from the rest.

What follows are molecules tested against p/CIP-EGFP fusion (nuclear receptor coactivator 3, mouse) (UniProt Q05BA5) (assay: compounds lowering mouse p/CIP (NCOA3) protein levels – fluorescence, F442A cells, EGFP fusion, primary screen (AID 1984)). Conditions: 16 h, at 10 µM, hits give high values.
p/CIP-EGFP fusion (nuclear receptor coactivator 3, mouse), sequence (Q05BA5 1-1403): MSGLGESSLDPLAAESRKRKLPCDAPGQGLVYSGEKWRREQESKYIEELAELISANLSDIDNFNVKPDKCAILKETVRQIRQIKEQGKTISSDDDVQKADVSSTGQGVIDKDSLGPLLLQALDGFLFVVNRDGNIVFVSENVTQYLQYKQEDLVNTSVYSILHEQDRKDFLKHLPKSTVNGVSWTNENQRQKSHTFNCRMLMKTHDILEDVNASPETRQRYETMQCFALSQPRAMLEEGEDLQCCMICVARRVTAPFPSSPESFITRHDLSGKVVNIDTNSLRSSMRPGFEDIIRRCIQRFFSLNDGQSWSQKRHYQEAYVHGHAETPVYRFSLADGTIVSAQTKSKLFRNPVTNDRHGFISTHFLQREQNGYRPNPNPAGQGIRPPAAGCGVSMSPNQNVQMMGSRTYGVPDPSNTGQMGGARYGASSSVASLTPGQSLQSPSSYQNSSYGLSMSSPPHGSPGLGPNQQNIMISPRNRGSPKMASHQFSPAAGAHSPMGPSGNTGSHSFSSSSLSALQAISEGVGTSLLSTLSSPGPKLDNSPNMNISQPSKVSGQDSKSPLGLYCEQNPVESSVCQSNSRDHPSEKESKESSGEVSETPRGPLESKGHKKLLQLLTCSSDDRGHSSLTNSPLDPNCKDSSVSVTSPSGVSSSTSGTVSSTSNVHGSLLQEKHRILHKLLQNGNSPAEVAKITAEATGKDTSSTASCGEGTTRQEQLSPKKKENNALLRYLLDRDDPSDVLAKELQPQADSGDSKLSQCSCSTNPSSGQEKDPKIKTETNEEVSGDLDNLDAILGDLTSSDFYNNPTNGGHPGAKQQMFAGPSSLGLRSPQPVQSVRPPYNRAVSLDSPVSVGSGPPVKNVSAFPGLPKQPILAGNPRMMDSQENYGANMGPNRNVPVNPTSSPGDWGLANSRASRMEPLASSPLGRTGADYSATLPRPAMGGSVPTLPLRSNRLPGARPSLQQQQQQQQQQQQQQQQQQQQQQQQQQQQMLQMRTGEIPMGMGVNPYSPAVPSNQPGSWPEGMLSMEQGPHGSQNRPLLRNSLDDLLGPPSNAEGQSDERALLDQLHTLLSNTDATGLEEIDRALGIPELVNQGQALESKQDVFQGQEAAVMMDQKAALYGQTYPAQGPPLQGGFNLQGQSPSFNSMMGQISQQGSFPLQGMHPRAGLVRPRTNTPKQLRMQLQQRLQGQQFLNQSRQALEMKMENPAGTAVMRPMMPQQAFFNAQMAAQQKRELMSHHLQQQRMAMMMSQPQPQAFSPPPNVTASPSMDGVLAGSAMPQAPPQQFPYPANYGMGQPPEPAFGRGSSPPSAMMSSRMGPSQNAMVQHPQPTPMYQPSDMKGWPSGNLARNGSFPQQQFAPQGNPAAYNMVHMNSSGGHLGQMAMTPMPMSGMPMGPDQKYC

Decrease of EGFP signal, inactive:
COc1ccccc1CN1CCN(Cc2cc(OC)c(OC)cc2OC)CC1 -13.1%, COc1ccc(C(=O)NC(C)CCc2ccccc2)c(OC)c1 (stereo not given) -12.7%, COc1ccc(C(=O)NC(=S)NC2CCCCC2)cc1 -9.4%, O=C1NC(=O)C(c2ccc(Cl)cc2)N1 (stereo not given) -72.8%, CNC(=O)c1sc(NCc2ccccc2OC)nc1C -5%, CCOC(=O)C1CCN(Cc2nnc(-c3cccc(Br)c3)o2)CC1 -16.9%, Cc1cc(C)c2nc(N3CCC(C(=O)NCCN4CCOCC4)CC3)sc2c1 -53.2%, Cc1cccc(-c2nc3ccc(C(=O)NCCN4CCN(C)CC4)cc3nc2-c2cccc(C)c2)c1 -5%, O=C(NCCCn1ccnc1)/C(=C\c1ccccc1F)NC(=O)c1ccccc1 -21.2%, C=CCNC(=O)c1ccc2c3n(nc2c1)-c1ccc(C)cc1CO3 -3.3%, CS(=O)(=O)c1ccccc1C(=O)Nc1ccc2sccc2c1 -7.2%, O=C(NCc1cccc(C(F)(F)F)c1)c1cccc(S(=O)(=O)N2CCN(Cc3ccccc3)CC2)c1 -8.5%, COCCCN1C(=O)c2ccc(C(=O)OCC(=O)NCc3ccccc3OC)cc2C1=O -12.5%, C=CCNC(=S)NNC(=O)COc1c(Cl)cc(Cl)cc1Cl -6.1%, CS(=O)(=O)N1CCN=C1SCc1ccc(F)cc1 10.9%, Cc1ccc(CNC(=O)CSc2nnc3c(n2)[nH]c2ccc(F)cc23)cc1 -14.9%, Cn1c(SCc2ccc(F)cc2)nnc1-c1ccncc1 -10.6%, Cc1ccc(NC(=S)Nc2ncccc2C)c(C)c1 -3.8%, CC1(C)C=C2[C@H]3CC[C@@H]4[C@@]5(C)CCC(=O)C(C)(C)[C@@H]5CC[C@@]4(C)[C@]3(C)CC[C@@]2(C(=O)O)CC1 -6.3%, CC(C)(C)C1CCc2c(sc3nc(SCC(N)=O)nc(N)c23)C1 (stereo not given) -4.6%
